Bioassay records deposited in PubChem by National Center for Advancing Translational Sciences (NCATS).
G9a block: blocks human histone lysine methyltransferase G9a. actives 8.8% (n = 350,000). G9a H3K9 monomethylation, AlphaScreen, 2 h. Potency, µM (top dose mostly 102 µM), without a hit: top-dose activity, negative = inhibition, hits mostly inhibitors; further: on the % scale 0 is the no-effect control and ±100 the full control effect; nearly all actives have a fitted effect of over 75% in size
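Enzyme 20 nM + cpd, 15 min RT; add b-H3K9 pep 500 nM / SAM 20 uM; 2 h RT; anti-H3K9me1 Ab 0.5 ug/mL + SA donor / anti-rabbit acceptor beads 20 ug/mL each, 10 min; AlphaScreen read.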
JMJD2A Tudor: inhibitors of human JMJD2A Tudor domain; Potency, µM (doses to about 114 µM), without a hit: at the top dose activity change, negative = inhibition, usual class: inhibitors; AID 504339; AlphaScreen JMJD2A-Tudor / H3K4me3 peptide binding; O75164; actives 4.4% (n = 390,000); further: on the % scale 0 is the no-effect control and ±100 the full control effect; nearly all actives have a fitted effect of over 50% in size
HP1b binding inh: blocks HP1-beta chromodomain binding to methylated histone tails. P83916. AlphaScreen HP1-beta / biotin-H3K9me3 peptide binding. Potency, µM (doses to about 114 µM), for the others: at the highest dose activity change, negative = inhibition, usual class: inhibitors. actives 0.56% (n = 390,000); further: nearly all actives have a fitted effect of over 70% in size
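HP1-beta protein (50 nM final) preincubated 30 min at room temperature with biotinylated H3(1-18)K9me3 peptide (50 nM) in PBS pH 7.4, 0.01% Tween-20, then compound added for 30 min. AlphaScreen streptavidin donor/nickel chelate acceptor beads (10 ug/mL final), 30 min dark, luminescence read.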
Sfp inh: blocks B. subtilis Sfp PPTase activity; Q9F4F7; Potency, µM, inactives show largest response in the series, negative = inhibition, hits mostly inhibitors; Biochemical Sfp PPTase activity, qHTS; actives 3.5% (n = 310,000);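 further: the enzyme is Sfp with the accession as filed and its product quenches rhodamine fluorescence; 0% = enzyme reaction without inhibitor and -100% = no enzyme wells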
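Compounds were incubated with enzyme (final 15 nM) for 15 min at room temperature before substrate addition started the reaction. Fluorescence at 525 nm excitation, 598 nm emission was recorded immediately and after 30 minutes.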
BAZ2B block: blocks human BAZ2B; Q9UIF8; AlphaScreen BAZ2B-H3K14Ac peptide displacement; Potency, µM (series often up to 114 µM), for inactives: top-dose activity change, negative = inhibition, actives largely listed as inhibitors; actives 4.4% (n = 360,000); AID 504333; further: on the % scale 0 is the no-effect control and ±100 the full control effect; nearly all actives have a fitted effect of over 60% in size
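In this displacement format the biotinylated H3(5-23) peptide acetylated at Lys14 serves as ligand at 50 nM, with BAZ2B at 50 nM in PBS pH 7.4 containing 0.01% Tween-20. Donor and acceptor beads are 10 ug/mL final.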
The depositor's hits bear a star; ? = inconclusive; / = no result shown; [ ] = another dose, or the depositor's remark. Compounds with a hit are over-represented: about 12% of the library has one in this group of screens. The call rests on the fitted dose curve; in most records, active means well fitted curve in the direction sought with a large enough effect; inconclusive means small, poorly fitted or top-dose-only effect, or another doubt; inactive means no such curve, though single readings can be large; an effect the other way counts as inactive or inconclusive. Potency means the concentration at half of the fitted maximal effect.

SMILES | G9a block | JMJD2A Tudor | HP1b binding inh | Sfp inh | BAZ2B block
O=C(N/N=C(\Cc1ncc[nH]1)c1ccccc1)c1cccnc1 | -10.9% | 50.1µM* | 24.5% | 0.6% | 14.1µM*
COc1cc(OC)c(NS(=O)(=O)c2ccc3c(c2)NC(=O)CO3)cc1Cl | 27.2% | 15.8µM* | 5.7% | 10.8% | -14.5%
COc1ccccc1C=NNC(=O)NN=Cc1ccccc1OC | / | -30.3% | 22.6% | / | /
CN(C)CCNc1ncnc2c1sc1nc(-c3ccccc3)c3c(c12)CCCC3 | ? | ? | -20.8% | 35.5µM* | ?
CC(=O)N[C@@H](Cc1c[nH]c2ccccc12)C(=O)OCC(=O)Nc1cc(C)on1 | / | -8.3% | 33.0% | / | /
COc1ccccc1N/C(=N/S(=O)(=O)c1ccc(C)cc1)c1ccc(Cl)cc1 | 24.8% | -24.4% | 17.3% | 11.3% | 0.2%
COc1ccc(-n2c(CNC(=O)c3ccc(S(=O)(=O)N4CCCC4)cc3)n[nH]c2=S)cc1 | ? | 7.94µM* | 8.9% | -2.1% | -6.9%
O=C(c1ccccc1)c1ccc(NCCCn2ccnc2)c([N+](=O)[O-])c1 | -7.9%[2.33 µM] | 39.8µM* | ? | 5.6% | 39.8µM*
Cc1cc[n+](-c2[nH]c(=O)sc2/C=N/N=C(\[O-])c2ccccc2)cc1C | 50.1µM* | -0.4%[57.1 µM] | 34.5% | -17.1% | ?
Cc1ccc(-c2nn3c(C)nnc3s2)cc1NC(=O)c1ccc(-c2ccc(Cl)cc2Cl)o1 | -20.8%[59 µM] | 63.1µM* | 19.6% | 12.6µM* | ?
CN(C)Cc1nc2ccccc2c(=O)n1Cc1nc(-c2cc3ccccc3o2)cs1 | ? | 50.1µM* | -14.3% | ? | ?
O=C(CN1C(=O)c2cccc3cccc(c23)C1=O)N1CCN(Cc2ccc3c(c2)OCO3)CC1 | 2.3%[59 µM] | -30.1% | -5.7% | 3.1% | -6.2%
Cc1c(C(=O)NCc2cccnc2)sc2nc(-c3ccc(F)cc3)cn12 | 44.7µM* | -11.3% | 54.1% | 10.3% | -38.1%
COc1ccc(-n2ncc3c(NCc4ccccn4)ncnc32)cc1 | -27.4%[59 µM] | 14.1µM* | 11.0% | -23.5% | ?
COCCCn1c(Cc2csc(Nc3cccc(Cl)c3)n2)nnc1SCC(=O)OC | 28.2µM* | 56.2µM* | -7.5% | 25.1µM* | ?
O=C(Nc1ccc2c(c1)CCC2)c1ccc(F)cc1 | -6.2% | -5.5% | 33.6% | 11.4% | 2.8%
O=C1c2ccccc2NC(c2cccc([N+](=O)[O-])c2)N1O (centres undefined) | 38.1%[0.501 µM] | -13.1% | 29.1% | -4.1% | ?
COCCOC(=O)c1c(NC(=O)CSc2cccc[n+]2[O-])sc(C(N)=O)c1C | 2.51µM* | -16.7% | 32.1% | 11.4% | ?
Cc1ccc(S(=O)(=O)N2[C@@H](c3ccc(Cl)c(Cl)c3)C(C(=O)O)=C[C@H]2CC2CCCC2)cc1 | / | 89.1µM* | 12.4% | / | /
O=c1nc(-c2ccccc2)n(-c2ccccc2)[nH]1 | -6.9% | 10.3% | 20.3% | 11.1% | 5.4%
c1ccc(Nc2nc(-c3ccccn3)cs2)cc1 | -38.5%[59 µM] | ? | 11.0% | ? | 39.8µM*
COc1ccc2nc(NC(=O)Cc3ccc(OC)c(S(=O)(=O)N4CCOCC4)c3)sc2c1 | 79.4µM* | -11.5%[11.4 µM] | -23.0% | 15.7% | -8.3%
CCN(C(=O)CSc1nnc(COc2cccc(C)c2)o1)c1nc(C)cs1 | 0.9% | 2.8% | -15.0% | 10.4% | 2.5%
Cc1cc(C)c2nc(N(Cc3cccnc3)C(=O)c3ccc(S(=O)(=O)N(C)C)cc3)sc2c1 | 8.2%[59 µM] | -15.9% | 4.9% | / | -14.7%
Cc1ccc(NC(=O)CCC(=O)NNS(=O)(=O)c2ccc(Cl)cc2)cc1C | -12.1% | -2.8% | 42.1% | 20.7% | -11.1%
SMILES | G9a block | JMJD2A Tudor | HP1b binding inh | Sfp inh | BAZ2B block
CC(=O)Nc1ccc(S(=O)(=O)NC2(C(F)(F)F)C(=O)Nc3c2c(=O)[nH]c(=O)n3C)cc1 (centres undefined) | -42.8%[59 µM] | -19.2% | 33.4% | 3.4% | 4.2%
COc1ccc(NC(=S)NCCc2c[nH]c3ccccc23)c(OC)c1 | 50.1µM* | -29.7% | 6.7% | 25.5% | 44.7µM*
CC(C)(O)C#Cc1ccc(C(=O)N2CCCC2C(=O)O)s1 (centres undefined) | -2.7%[59 µM] | 7.4% | 25.8% | 12.9% | -0.6%
CCN(CC)C(=O)CSc1nc2sc3c(c2c(=O)n1CCOC)CCC3 | / | -22.6% | 21.9% | 2.9% | -10.9%
CCN(CC)CCCn1c2c(c(SCC(=O)Nc3cccc4ccccc34)nc1=O)CCC2 | 39.8µM* | -16.9% | 13.5% | / | 11.5%
COc1ccc(-c2nc3ccccn3c2NC2CCCCC2)cc1SC1CCCCC1 | 5.4%[2.33 µM] | ? | 8.0% | / | ?
NC1(C(=O)O)CCCC1 | -32.6%[2.33 µM] | / | / | -10.7% | /
CC1CCCN(C(=O)CN2CCN(C(=O)c3ccco3)CC2)C1 (centres undefined) | 25.1µM* | -2.5% | 33.6% | 3.6% | -5.7%
COc1ccccc1CNCc1ccc(OC)c(OC)c1OC | 10µM* | 14.1µM* | ? | ? | 79.4µM*
c1ccc2c(c1)ncn2CCN1CCCCC1 | ? | ? | 50.1% | 9.5% | 1.7%
CC(C)NCC(O)c1ccc2ccccc2c1 (centres undefined) | -49.0%[59 µM] | -6.2% | 45.4% | 13.4% | 11.1%
COc1ccc(/C=C(\NC(=O)c2ccc(C)cc2)C(=O)NCCCn2ccnc2)cc1OC | 5.6% | -29.1% | -11.2% | 15.3% | 50.1µM*
OC1CN=C2CCCc3c2n(c2ccc(Cl)cc32)C1 (centres undefined) | ? | -31.1% | 24.3% | -9.5% | -37.2%
N/C(=N\c1nc(CSc2ccc(Cl)cc2)cc(=O)[nH]1)Nc1cccc2ccccc12 | 15.7% | -2.9% | 27.9% | 14.6% | 3.8%
O=C(Nc1nc2ccc(F)cc2s1)C1=COCCO1 | 50.1µM* | -6.9% | 26.3% | / | 0.6%
Cc1c(Cl)cccc1NC(=S)NNc1ncc(C(F)(F)F)cc1Cl | 70.8µM* | -31.0% | -11.5% | 20.1% | -6.2%
CCOC(=O)C(C)(C)Oc1cccc2c1S(=O)(=O)c1ccccc1-2 | / | 12.6% | 26.2% | / | /
O=C(NCc1ccc2c(c1)OCO2)c1nc(S(=O)(=O)Cc2ccccc2F)ncc1Cl | 17.8µM* | 6.2% | 36.8% | 25.1µM* | -36.1%
COc1ccc(/C(C)=N/Nc2ccccc2Cl)c(O)c1 | 1µM* | ? | -18.3% | ? | ?
O=[N+]([O-])c1cccc(/C=C2\CCC(/C=N/Nc3ccc4ccccc4n3)=C2N2CCOCC2)c1 | 8.2%[59 µM] | -21.8% | -21.9% | 24.5% | ?
Cc1cc2[nH]ncc2cc1NC(N)=S | 11.1% | -4.1% | 44.4% | -10.5% | -0.6%
